PubChem BioAssay (EPA / NIEHS)
Activity calls are given as the source filed them. Rule for the calls: active = hit-call score of the fitted dose curve at least 0.9, where 1 is the maximum; inactive = score below 0.9.

Legend:
Conditions in all cases: mRNA level, 48 h; actives raise or lower the signal
[1] = read-out: Cytochrome P450 (CYP2B6), CYP2B6 (gene 1555); assay: LTEA_HepaRG_CYP2B6: Life Technologies and Expression Analysis (LTEA) Assay for Cytochrome P450 (CYP2B6) using HepaRG (AID 2283481)
Outline: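 HepaRG cells plated 48 h, switched to serum-free induction medium, then dosed 48 h (8 points, half-log from 100 uM, 0.5% DMSO). RNA isolated; CYP2B6 expression measured by qRT-PCR; gain or loss fitted relative to DMSO.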

[2] = read-out: Cytochrome P450 2C19 (Homo sapiens) (UniProt P33261); assay: LTEA_HepaRG_CYP2C19: Life Technologies and Expression Analysis (LTEA) Assay for CYP2C19 using HepaRG (AID 2283482)
Outline: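 Transcript levels of CYP2C19 were quantified by qRT-PCR after HepaRG cells were treated for 48 hours with test chemicals up to 100 uM (eight half-log concentrations, 0.5% DMSO vehicle). Gain or loss of signal was fitted relative to DMSO.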

[3] = read-out: CYP2C8 (gene 1558); assay: LTEA_HepaRG_CYP2C8: Life Technologies and Expression Analysis (LTEA) Assay for CYP2C8 using HepaRG (AID 2283483)
Outline: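 Differentiated HepaRG cells in serum-free induction medium exposed 48 h in duplicate to 8 half-log concentrations from 100 uM in 0.5% DMSO. CYP2C8 mRNA by qRT-PCR normalized to ACTB, GAPDH, POLR2A; bidirectional fit versus DMSO.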

[4] = read-out: CYP2C9 (gene 1559); assay: LTEA_HepaRG_CYP2C9: Life Technologies and Expression Analysis (LTEA) Assay for CYP2C9 using HepaRG (AID 2283484)
Outline: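 Differentiated human HepaRG cells in serum-free induction medium were exposed 48 h to chemicals in 8-point half-log series from 100 uM (0.5% DMSO), in duplicate. CYP2C9 mRNA was measured by qRT-PCR, normalized to ACTB/GAPDH/POLR2A, with bidirectional fitting versus DMSO.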

[5] = read-out: CYP2E1 (gene 1571); assay: LTEA_HepaRG_CYP2E1: Life Technologies and Expression Analysis (LTEA) Assay for CYP2E1 using HepaRG (AID 2283485)
Outline: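 HepaRG cells, plated 48 h, then exposed 48 h in serum-free induction medium to eight half-log concentrations from 100 uM in 0.5% DMSO, duplicate. CYP2E1 mRNA by qRT-PCR, normalized to ACTB/GAPDH/POLR2A; bidirectional fit versus DMSO.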

[6] = read-out: DNA damage-inducible transcript 3 (DDIT3), DDIT3 (gene 1649); assay: LTEA_HepaRG_DDIT3: Life Technologies and Expression Analysis (LTEA) Assay for DNA damage-inducible transcript 3 (DDIT3) using HepaRG (AID 2283488)
Outline: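 HepaRG cells, 48 h after plating, exposed 48 h in serum-free induction medium to 8 half-log concentrations up to 100 uM in 0.5% DMSO, in duplicate. DDIT3 mRNA measured by TaqMan qRT-PCR, normalized to ACTB, GAPDH and POLR2A. Fitted bidirectionally against DMSO.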

[7] = read-out: Pro-epidermal growth factor (Homo sapiens) (UniProt P01133); assay: LTEA_HepaRG_EGF: Life Technologies and Expression Analysis (LTEA) Assay for Epidermal growth factor (EGF) using HepaRG (AID 2283489)
Outline: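 HepaRG, 48 h dosing, 100 uM top, half-log x8, 0.5% DMSO. Readout: TaqMan qRT-PCR (Fluidigm array), housekeeping-normalized. Gain or loss of signal fit vs DMSO.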

[8] = read-out: Early growth response protein 1 (EGR1) transcription factor, EGR1 (gene 1958); assay: LTEA_HepaRG_EGR1: Life Technologies and Expression Analysis (LTEA) Assay for Early growth response protein 1 (EGR1) transcription factor using HepaRG (AID 2283490)
Outline: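 Differentiated HepaRG cells in serum-free induction medium exposed 48 hours, duplicate, to 8 half-log concentrations up to 100 uM in 0.5% DMSO. EGR1 mRNA measured by TaqMan qRT-PCR, normalized to ACTB, GAPDH, POLR2A; bidirectional fit versus DMSO.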

[9] = read-out: Ezrin (EZR), EZR (gene 7430); assay: LTEA_HepaRG_EZR: Life Technologies and Expression Analysis (LTEA) Assay for Ezrin (EZR) using HepaRG (AID 2283491)
Outline: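 EZR transcript levels came from Fluidigm qRT-PCR and were normalized to three housekeeping genes after 48 h chemical exposure of HepaRG cells. Dosing used an 8-point half-log series with a 100 uM top concentration in 0.5% DMSO, tested in duplicate; both directions were fitted versus vehicle.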

[10] = read-out: Cytochrome P450 3A7 (Homo sapiens) (UniProt P24462); assay: LTEA_HepaRG_CYP3A7: Life Technologies and Expression Analysis (LTEA) Assay for CYP3A7 using HepaRG (AID 2283492)
Outline: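 Human HepaRG liver cells, 48 h post-plating, switched to serum-free induction medium and exposed in duplicate for 48 h. Dosing: 100 uM top, half-log dilutions, 8 points, 0.5% DMSO vehicle. Read-out: CYP3A7 mRNA, gain or loss fitted against DMSO baseline.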

[11] = read-out: CYP3A5 (gene 1577); assay: LTEA_HepaRG_CYP3A5: Life Technologies and Expression Analysis (LTEA) Assay for CYP3A5 using HepaRG (AID 2283493)
Outline: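 HepaRG cells, plated 48 h then in serum-free induction medium, dosed in duplicate for 48 h with eight half-log concentrations up to 100 uM in 0.5% DMSO. Gene mRNA by Fluidigm TaqMan qRT-PCR, normalized to ACTB, GAPDH, POLR2A.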

[12] = read-out: Fatty Acid-Binding Protein 1 (FABP1), FABP1 (gene 2168); assay: LTEA_HepaRG_FABP1: Life Technologies and Expression Analysis (LTEA) Assay for Fatty Acid-Binding Protein 1 (FABP1) using HepaRG (AID 2283494)
Outline: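 Differentiated human HepaRG cells exposed 48 h in serum-free induction medium to eight half-log concentrations up to 100 uM (0.5% DMSO), duplicate. FABP1 mRNA by qRT-PCR, normalised to ACTB, GAPDH, POLR2A; bidirectional fitting against DMSO.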

[13] = read-out: Cytochrome P450 4A22 (Homo sapiens) (UniProt Q5TCH4); assay: LTEA_HepaRG_CYP4A22: Life Technologies and Expression Analysis (LTEA) Assay for Cytochrome P450 4A22 (CYP4A22) using HepaRG (AID 2283495)
Outline: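 Readout is CYP4A22 transcript induction or loss, quantified by qRT-PCR and normalized to ACTB, GAPDH and POLR2A. Human HepaRG cells receive test chemicals for 48 h at eight half-log concentrations from 100 uM in 0.5% DMSO.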

[14] = read-out: Cytochrome P450 7A1 (Homo sapiens) (UniProt P22680); assay: LTEA_HepaRG_CYP7A1: Life Technologies and Expression Analysis (LTEA) Assay for Cytochrome P450 7A1 (CYP7A1) using HepaRG (AID 2283496)
Outline: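 HepaRG cells plated 48 h, then switched to serum-free induction medium and exposed in duplicate for 48 h to 8-point half-log series from 100 uM in 0.5% DMSO. CYP7A1 mRNA by qRT-PCR (TaqMan), normalized to ACTB/GAPDH/POLR2A; bidirectional fit versus DMSO.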

[15] = read-out: Glutathione S-Transferase (GSTA2), GSTA2 (gene 2939); assay: LTEA_HepaRG_GSTA2: Life Technologies and Expression Analysis (LTEA) Assay for Glutathione S-Transferase (GSTA2) using HepaRG (AID 2283497)
Outline: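 Differentiated human HepaRG cells were exposed in duplicate for 48 h in serum-free induction medium, 8 points from 100 uM top in half-log steps, 0.5% DMSO. GSTA2 mRNA was measured by TaqMan qRT-PCR, normalized to ACTB, GAPDH and POLR2A; bidirectional fit versus DMSO.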

[16] = read-out: Glutamate-cysteine ligase catalytic (GCLC), GCLC (gene 2729); assay: LTEA_HepaRG_GCLC: Life Technologies and Expression Analysis (LTEA) Assay for Glutamate-cysteine ligase catalytic (GCLC) using HepaRG (AID 2283498)
Outline: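 Differentiated HepaRG cells exposed 48 h in serum-free induction medium, eight-point half-log series topping at 100 uM in 0.5% DMSO, duplicates. GCLC mRNA by qRT-PCR normalized to ACTB, GAPDH and POLR2A, fitted bidirectionally versus DMSO.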

[17] = read-out: growth arrest and DNA damage 45 (GADD45G), GADD45G (gene 10912); assay: LTEA_HepaRG_GADD45G: Life Technologies and Expression Analysis (LTEA) Assay for growth arrest and DNA damage 45 (GADD45G) using HepaRG (AID 2283499)
Outline: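 Gain or loss of GADD45G mRNA, quantified by TaqMan qRT-PCR against three housekeeping genes, is fitted in both directions relative to 0.5% DMSO. Human HepaRG cultures receive test chemical for 48 h at up to 100 uM.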

[18] = read-out: Glutamate-cysteine ligase regulatory (GCLM), GCLM (gene 2730); assay: LTEA_HepaRG_GCLM: Life Technologies and Expression Analysis (LTEA) Assay for Glutamate-cysteine ligase regulatory (GCLM) using HepaRG (AID 2283500)
Outline: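 Differentiated HepaRG cells exposed 48 h in serum-free induction medium to eight half-log concentrations up to 100 uM (0.5% DMSO). GCLM mRNA by TaqMan qRT-PCR, normalized to ACTB, GAPDH and POLR2A; bidirectional fit versus DMSO.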

[19] = read-out: Cytochrome P450 3A4 (Homo sapiens) (UniProt P08684); assay: LTEA_HepaRG_CYP3A4: Life Technologies and Expression Analysis (LTEA) Assay for CYP3A4 using HepaRG (AID 2283487)
Outline: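 Differentiated HepaRG cells, plated 48 h, then dosed 48 h in serum-free induction medium with 0.5% DMSO, 8 half-log concentrations up to 100 uM, duplicate. CYP3A4 mRNA by qRT-PCR, normalized to ACTB/GAPDH/POLR2A; bidirectional fit versus DMSO.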

Measured: outcome

Chain of Cytochrome P450 2C19 (Homo sapiens) (P33261 whole entry, looked up): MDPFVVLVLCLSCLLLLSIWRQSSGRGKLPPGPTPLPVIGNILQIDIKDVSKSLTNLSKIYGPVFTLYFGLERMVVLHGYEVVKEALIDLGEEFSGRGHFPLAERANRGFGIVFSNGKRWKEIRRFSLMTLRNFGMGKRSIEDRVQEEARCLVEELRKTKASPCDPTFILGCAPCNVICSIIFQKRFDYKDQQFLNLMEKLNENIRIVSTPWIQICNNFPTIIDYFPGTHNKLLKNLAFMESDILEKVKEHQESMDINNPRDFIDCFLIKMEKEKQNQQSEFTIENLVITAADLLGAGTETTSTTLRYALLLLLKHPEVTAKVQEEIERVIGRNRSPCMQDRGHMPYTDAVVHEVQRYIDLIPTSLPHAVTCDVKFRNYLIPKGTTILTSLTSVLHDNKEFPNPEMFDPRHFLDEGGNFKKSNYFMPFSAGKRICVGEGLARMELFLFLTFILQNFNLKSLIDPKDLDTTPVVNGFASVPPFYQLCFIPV
Chain of Cytochrome P450 3A7 (Homo sapiens) (P24462 whole entry, looked up): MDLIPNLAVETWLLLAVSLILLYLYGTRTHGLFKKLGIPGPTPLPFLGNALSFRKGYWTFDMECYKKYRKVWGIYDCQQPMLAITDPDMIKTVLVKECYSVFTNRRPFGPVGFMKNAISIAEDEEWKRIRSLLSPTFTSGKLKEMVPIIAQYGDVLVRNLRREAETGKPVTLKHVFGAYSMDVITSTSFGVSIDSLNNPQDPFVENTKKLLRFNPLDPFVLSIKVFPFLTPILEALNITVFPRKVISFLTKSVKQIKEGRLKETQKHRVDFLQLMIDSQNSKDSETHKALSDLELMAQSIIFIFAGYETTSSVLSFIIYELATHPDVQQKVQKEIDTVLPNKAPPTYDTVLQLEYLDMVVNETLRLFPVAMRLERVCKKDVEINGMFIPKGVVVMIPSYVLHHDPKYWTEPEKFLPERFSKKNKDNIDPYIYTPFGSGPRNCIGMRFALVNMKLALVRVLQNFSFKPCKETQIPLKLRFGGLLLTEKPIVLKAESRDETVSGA
Chain of Cytochrome P450 3A4 (Homo sapiens) (P08684 whole entry, looked up): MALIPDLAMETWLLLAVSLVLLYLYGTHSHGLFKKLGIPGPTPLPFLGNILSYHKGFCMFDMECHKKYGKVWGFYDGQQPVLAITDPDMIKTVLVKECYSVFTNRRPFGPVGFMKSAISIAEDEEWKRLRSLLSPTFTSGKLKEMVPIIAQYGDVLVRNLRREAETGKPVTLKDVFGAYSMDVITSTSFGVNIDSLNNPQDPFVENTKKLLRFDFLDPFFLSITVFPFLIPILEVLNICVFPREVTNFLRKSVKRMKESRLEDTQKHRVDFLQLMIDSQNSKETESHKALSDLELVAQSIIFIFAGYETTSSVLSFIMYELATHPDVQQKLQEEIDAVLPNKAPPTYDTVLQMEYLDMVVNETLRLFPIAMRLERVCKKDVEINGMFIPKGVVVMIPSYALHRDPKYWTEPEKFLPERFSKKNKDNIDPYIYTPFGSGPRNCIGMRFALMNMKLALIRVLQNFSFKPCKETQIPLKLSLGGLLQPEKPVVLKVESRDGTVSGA

OCc1ccccc1
not listed: [19]
inactive: all other assays above

OC(CCl)CCl
not listed: [5]
inactive: all other assays above

OC[C@H]1O[C@@](CO)(O[C@H]2O[C@H](CO)[C@@H](O)[C@H](O)[C@H]2O)[C@@H](O)[C@@H]1O
not listed: [5] | [19]
inactive: all other assays above
